Only a selection was taken, and hits are over-represented in it overall.
CHX counter = counter-screen for Shiga toxin inhibitors: cycloheximide protein synthesis inhibition. cell reporter, cycloheximide protein synthesis inhibition counterscreen. max response, %. 300,000 compounds, 12% hits; in the data active means max response mostly above about 13%, no sharp cut-off; inactive means mostly below about 14%; further: read at 38.3 µM for the half of the compounds with a filed dose; 0% is about no effect
Giardia FBPA inh = Giardia lamblia aldolase inhibition | A8B2U2 | purified Giardia FBPA | Potency, µM (highest dose often 59.6 µM), for inactives: at the highest dose activity, negative = inhibition, hits mostly inhibitors | 290,000 compounds, 0.71% hits; further: potency means the concentration at half of the fitted maximal effect; on the % scale 0 is the no-effect control and ±100 the full control effect; nearly all actives have a fitted effect of over 55% in size
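40 nM FBPA preincubated 10 min at RT with compound (up to 57.5 uM final), then substrate plus GAPDH/TPI/NAD/arsenate coupling and diaphorase/resazurin added. Fluorescence read after 20 min at RT, 525/598 nm.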
TbPYK inhibitor = T. brucei pyruvate kinase inhibition. Q57TT1. 410,000 compounds, 0.12% hits. TbPYK enzyme, Kinase-Glo Plus ATP luminescence, 45 min. Potency, µM (doses to about 76.8 µM), for the others: at the top dose activity, negative = inhibition, usual class: inhibitors; further: potency means the concentration at half of the fitted maximal effect; on the % scale 0 is the no-effect control and ±100 the full control effect; nearly all actives have a fitted effect of over 50% in size
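Enzyme and substrate buffer are dispensed first and compound is pin-transferred. ADP at 130 uM final then starts the reaction, which runs 45 min at room temperature. Detection reagent is added for 10 min before luminescence is imaged.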
RE007 growth inh = less growth of the S. pombe RE007 Vpr strain | S. pombe RE007 Vpr strain, BacTiter-Glo ATP luminescence, 24 h | Potency, µM (top dose mostly 92.2 µM), without a hit: at the top dose activity change, negative = less growth, hits mostly inhibitors | 360,000 compounds, 0.21% hits | AID 651644; active means well fitted falling curve with a large enough effect; inconclusive means small, poorly fitted or top-dose-only effect; inactive means no such curve, though single readings can be large or run the other way; further: potency means the concentration at half of the fitted maximal effect; on the % scale 0 is the no-effect control and ±100 the full control effect; nearly all actives have a fitted effect of over 50% in size
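Fission yeast strain RE007, carrying one chromosomally integrated HIV-1 vpr copy, was seeded at OD 0.01 in PMG+AL medium with 23 nL pinned compound. After 24 h at 30 °C and 99% humidity, viability was read by BacTiter-Glo luminescence.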
LmPK inhibitor = blocks Leishmania mexicana pyruvate kinase activity | Potency, µM (top dose mostly 57.5 µM), for inactives: at the top dose activity change, negative = inhibition, usual class: inhibitors | purified LmPK, Kinase-Glo ATP luminescence, 1 h | Q27686 | 290,000 compounds, 0.37% hits | AID 1721; further: potency means the concentration at half of the fitted maximal effect; on the % scale 0 is the no-effect control and ±100 the full control effect
Target sequence (Q27686 whole entry, looked up): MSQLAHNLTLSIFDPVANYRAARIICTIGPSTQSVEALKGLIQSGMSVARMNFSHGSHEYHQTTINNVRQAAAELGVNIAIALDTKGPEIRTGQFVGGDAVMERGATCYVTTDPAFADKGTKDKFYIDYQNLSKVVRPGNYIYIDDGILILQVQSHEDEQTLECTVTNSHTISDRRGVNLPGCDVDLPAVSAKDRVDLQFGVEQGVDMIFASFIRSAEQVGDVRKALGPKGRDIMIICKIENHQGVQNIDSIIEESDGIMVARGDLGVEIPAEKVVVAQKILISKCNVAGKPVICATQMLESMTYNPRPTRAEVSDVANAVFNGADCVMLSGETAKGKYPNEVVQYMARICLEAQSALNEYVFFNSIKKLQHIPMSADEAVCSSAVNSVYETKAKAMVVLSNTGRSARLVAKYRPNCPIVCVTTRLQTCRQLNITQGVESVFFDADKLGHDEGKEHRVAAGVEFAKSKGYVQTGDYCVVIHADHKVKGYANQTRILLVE
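Purified LmPK (0.1 nM) converted ADP (0.1 mM) to ATP with PEP (0.5 mM) in imidazole buffer pH 7.2 with KCl and MgCl2, 1 h at room temperature. ATP was read by Kinase-Glo luminescence; data normalized to uninhibited and no-enzyme controls.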
Shiga toxin inh = Shiga toxin inhibition; Vero cells, Shiga toxin protein synthesis inhibition reporter; inhibition, % at 38.7 µM; AID 2315; 290,000 compounds, 9.2% hits; in the data active means inhibition mostly above about 28%, no sharp cut-off; inactive means mostly below about 43%; further: 0% is about no effect
* = called active by the depositor; u = inconclusive; x = no result shown; [ ] = dose if it differs, or a comment. Unless noted, the call rests on the fitted dose curve; in most records, active means well fitted curve in the direction sought with a large enough effect; inconclusive means small, poorly fitted or top-dose-only effect, or another doubt; inactive means no such curve, though single readings can be large; an effect the other way counts as inactive or inconclusive.

SMILES	CHX counter	Giardia FBPA inh	TbPYK inhibitor	RE007 growth inh	LmPK inhibitor	Shiga toxin inh
Cc1ccc(O)c(C(=O)C=Cc2ccccc2)c1	x	x	-2%	-25%	x	x
COC(=O)c1cc(NC(=O)c2ccc(-c3ccccc3)cc2)ccc1Cl	-1	1%	-2%	1%	-6%	15
Cc1cc(OCC(=O)N2CCc3ccccc3C2)c(C)cc1Br	27*	1%	-6%	-2%	5%	40*
COc1ccc(NCc2nnc(-c3ccccc3)o2)cc1	20*	x	2%	-2%	0%	28*
Cc1noc(C(=O)Nc2ccc(F)c(Cl)c2)c1Cl	29*	5%	-6%	107%	-5%	30*
CCOC(=O)/C(C#N)=C\c1cc(C)n(-c2ccccc2)c1C	55*	-4%	-1%	-11%	0%	82*
CCC(Cc1c(I)cc(I)c(O)c1I)C(=O)O (centres undefined)	x	x	-19%	x	x	x
Cc1ccc(C)n1-c1ccccc1N	24*	u	x	x	1%	12
COC(=O)c1ccc(COc2ccc(C)cc2[N+](=O)[O-])o1	48*	-7%	-6%	5%	-2%	77*
c1cncc(-c2nc(-c3ccco3)cs2)c1	27*	-16%	u	6%	-9%	79*
O=C(Cc1ccc(F)cc1)OCN1C(=O)c2ccccc2C1=O	-4	x	-5%	-13%	-8%	-24
COc1ccc2ccccc2c1/C=N/NC(=O)c1cccc([N+](=O)[O-])c1	3	0%	-4%	-7%	5%	3
CCOC(=O)c1[nH]nc(C(=O)c2ccc(Br)cc2)c1O	14	1%	-2%	-16%	-2%	63*
CN(C)c1ccc(CNS(=O)(=O)c2ccc3[nH]c4c(c3c2)CCCCC4)cc1	x	x	-5%	x	x	x
COc1cc(C2NC(=O)N(C)C3=C2C(=O)N(c2ccccc2)C3)ccc1O (centres undefined)	x	x	0%	x	x	x
O=C1CC(c2ccccc2Cl)CC(O)=C1C=Nc1ccccc1 (centres undefined)	2	8%	-4%	u	0%	-2
O=C(COc1ccccc1Br)Nc1ccccc1C(F)(F)F	23*	0%	-7%	-27%	1%	61*
O=C(COC(=O)Cn1cnc2ccccc21)Nc1cc2c(cc1Cl)C(=O)c1ccccc1C2=O	37*	-20%	-5%	3%	-13%	50*
COc1ccc2cc(C(=O)C3CCCN(C(=O)CCc4ccccn4)C3)ccc2c1 (centres undefined)	24*	0%	-17%	-20%	2%	31*
CC(=O)N=C1SC2CS(=O)(=O)CC2N1Cc1ccc(C)cc1 (centres undefined)	-1	2%	1%	6%	-1%	-9
CCN(c1ccccc1)c1ccc2cc(S(=O)(=O)N3CCCC3)ccc2n1	x	x	1%	x	x	x
Cc1cccnc1NC(=O)Nc1cccc2ccccc12	13	-17%	-6%	-5%	-1%	-2
Cc1ccc2nc3c(cc2c1)CC1(C(=O)N(C)C(=O)N(C)C1=O)C1CCCCN31 (centres undefined)	19*	-8%	4%	-11%	1%	69*
Cn1c(CN2CCN(C(=O)c3ccccc3)CC2)nc2cc([N+](=O)[O-])ccc21	19*	-3%	2%	-15%	1%	46*
CCOC(=O)c1sc(NC(=O)CSc2nc3ccccc3s2)c(C(=O)OCC)c1C	1	2%	x	x	5%	-1
SMILES	CHX counter	Giardia FBPA inh	TbPYK inhibitor	RE007 growth inh	LmPK inhibitor	Shiga toxin inh
Cc1cc(/C=C(\C#N)C(=O)OCC(=O)Nc2ccc(OC(F)F)cc2)c(C)n1CC(C)C	26*	-4%	-3%	-26%	0%	32
O=C(Nc1cccc(Cl)c1)OCc1cnc(Cl)s1	14*	-6%	0%	u	0%	31
O=C(Cn1c(-c2cccs2)cc2ccccc21)NCCCN1CCN(c2ccccc2F)CC1	x	x	8%	x	x	x
CCOc1ccc(NC(=S)Nc2ccc(OC)cc2)cc1	1	-4%	-6%	1%	3%	48
CCN(C(=O)C1CCCN(S(=O)(=O)c2c(C)noc2/C=C/N(C)C)C1)c1cccc(C)c1 (centres undefined)	x	x	-1%	x	x	x
Cc1cc(C)n(-c2ccc(C(=O)OCC(=O)NC(c3ccccc3)c3ccccc3)cc2)n1	-1	6%	-6%	u	3%	-16
Cn1cccc1C(=O)N1CCC2(CCCN(C(=O)Nc3cccc(C#N)c3)C2)CC1	x	-11%	-11%	x	x	x
Cc1ccc(C)n1-c1ccc(N2CCOCC2)cc1	22*	u	-7%	-12%	5%	71
C/C(=N\NC(=O)c1nn(C)c(C)c1Br)c1ccc(NC(=O)c2ccc(C)s2)cc1	45*	-6%	1%	-1%	2%	64*
CCC(=O)N1CCc2cc(S(=O)(=O)NCCC(=O)NCc3ccc(C)cc3)ccc21	x	x	-5%	x	x	x
Cc1ccc(NC(=O)CN2CCOCC2)c(Br)c1	23*	-5%	5%	-20%	-3%	x
COCCN1C(=O)N(c2cccc(OC)c2)C(=O)C1CC(=O)Nc1ccccc1 (centres undefined)	x	x	7%	x	x	x
Cc1ccc(O)c(N=Cc2cc(Cc3ccccc3)cc([N+](=O)[O-])c2O)c1	10	u	-24%	-21%	-8%	29
COc1ccc(C(=O)c2coc3ccc(O)c(CN4CCCC4)c23)cc1	-2	2%	1%	-8%	0%	-5
COc1ccccc1OCc1cc(C(=O)N2CCN(C)C(c3ccccc3)C2)no1 (centres undefined)	59*	x	-4%	0%	0%	81*
O=C(CC(=O)Nc1ccccc1[N+](=O)[O-])Nc1ccccc1[N+](=O)[O-]	-1	6%	4%	-17%	-1%	-12
O=C(O)c1ccc(N/N=C/C2=C(N3CCOCC3)C(=C\c3ccccc3)/CC2)cc1	38*	-6%	-28%	u	-2%	74*
CCN(C(=O)COC(=O)c1cc(C)n(-c2ccc(F)cc2)c1C)C1CCS(=O)(=O)C1 (centres undefined)	4	-13%	6%	7%	6%	-7
COc1cccc(C(=O)NCCSc2ccc(F)cc2)c1	39*	0%	-6%	-13%	-9%	57*
CCOc1ccc(NC(=O)COc2ccccc2)c([N+](=O)[O-])c1	28*	1%	-1%	0%	0%	82*
CCOc1ccc(OCCOc2ncnc3ccccc23)cc1	41*	0%	-6%	-1%	-4%	68
COc1ccc(C(=O)C2CCCN(S(=O)(=O)c3ccccc3F)C2)c(C)c1 (centres undefined)	-1	x	5%	-3%	-2%	-4
